TRHR ag = agonists of human TRH receptor. 360,000 compounds, 0.18% hits. TRHR cells, calcium flux fluo-8, FDSS agonist mode. P34981. activation, % at 2 µM; also: 0% is about no effect
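Read-out: compound-evoked intracellular calcium rise in TRHR cells, fluo-8 dye, kinetic FDSS fluorescence at 1 s/cycle following a 10-cycle baseline. Cells cultured overnight before dye loading (30 min–1.5 h, RT).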
TRHR enhancer = TRH receptor (human) allosteric enhancement. P34981. AID 493056. enhancement, % at 2 µM. TRHR cells, fluo-8 calcium fluorescence, EC20 TRH enhancement. 360,000 compounds, 0.66% hits; in the data active = enhancement above about 30%; also: 0% is about no effect
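Enhancer read-out: after compound pinning and an initial kinetic agonist-mode read, an EC20 of TRH (10 nM final) was injected and fluo-8 calcium signal (Ex 480/Em 530) followed at 1 s/cycle for 100 cycles in TRHR-expressing cells.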
D1 ag = human D1 receptor agonism; 360,000 compounds, 1% hits; activation, % at 2 µM; AID 504660; HEK293 T-REx D1 cells, calcium flux, agonist mode; also: 0% is about no effect
Target sequence (P21728 whole entry, looked up): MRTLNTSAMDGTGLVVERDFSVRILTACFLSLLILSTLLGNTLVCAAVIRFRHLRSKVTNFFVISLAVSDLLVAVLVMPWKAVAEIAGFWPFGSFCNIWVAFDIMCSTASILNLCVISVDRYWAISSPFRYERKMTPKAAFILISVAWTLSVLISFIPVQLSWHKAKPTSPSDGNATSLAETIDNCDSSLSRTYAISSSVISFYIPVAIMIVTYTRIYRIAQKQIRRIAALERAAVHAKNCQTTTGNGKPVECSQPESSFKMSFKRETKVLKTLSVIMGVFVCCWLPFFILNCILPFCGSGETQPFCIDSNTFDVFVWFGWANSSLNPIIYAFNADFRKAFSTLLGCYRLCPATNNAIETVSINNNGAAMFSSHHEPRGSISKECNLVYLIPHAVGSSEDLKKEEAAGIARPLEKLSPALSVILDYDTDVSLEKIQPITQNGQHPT
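Agonism was scored from calcium flux recorded over 180 s (1 read/s) after pintool compound addition, following a 10-cycle baseline. Cells were inducible force-coupled HEK293 TREx D1, plated overnight at 30 C and loaded with no-wash calcium dye.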
D1 potentiator = enhances dopamine response at the human D1 receptor; P21728; HEK293 TREx D1 cells, calcium flux, dopamine EC20 potentiation; potentiation, % at 10 µM; 360,000 compounds, 0.036% hits; AID 504651; in the data active = potentiation above about 30%; also: 0% is about no effect
D1 antag = blocks dopamine activation of the human D1 receptor. P21728. HEK293 TREx D1 cells, calcium flux, dopamine EC80; hits give low values. activity change, negative = inhibition, % at 10 µM. 360,000 compounds, 3.2% hits; in the data active = activity change below about -30%; also: % is scaled to controls: 0 for no effect and ±100 for the full control effect
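Kinetic fluorescence of a calcium dye serves as the read-out. D1-expressing Hek293 Trex cells, induced overnight at 30 C, are exposed to compound for 180 s before an EC80 dopamine addition, then read 180 s further.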
An asterisk follows results filed as active; nt = no result given. This is a sample that favours compounds with a hit; in the whole collection about 4.7% have one here. Rule as the data show it, unless noted: active = activation above about 30%; inactive = the rest.

SMILES	TRHR ag	TRHR enhancer	D1 ag	D1 potentiator	D1 antag
CC1=C(C(=O)Nc2cccc(C(F)(F)F)c2)C2(CCN(C(C)C)CC2)OC1=O	0.6	-0.4	0.2	0.9	15.0
Cc1ccccc1-n1ncc2c1CC(C)(C)CC2NC(=O)CN1CCCC1=O (stereo not drawn)	0.5	2.7	4.7	1.4	3.8
Cc1ccc(C)c(NC(=O)COC(=O)CCNC(=O)c2ccco2)c1	-0.1	1.4	0.5	nt	-50.3*
CCCCCc1cc(=O)oc2c(C(CCN(CC)CC)c3ccc(OC)cc3)c(OC)cc(OC)c12 (stereo not drawn)	1.7	3.8	40.5*	-12.8	-39.4*
N#CC(C#N)=C(Nc1ccc(F)cc1)SCc1cccc(F)c1	4.2	-6.6	33.7*	-11.8	-44.1*
CC(=O)Nc1cccc(-c2nc3ccccc3o2)c1	1.7	1.4	4.1	1.6	25.3
O=C(C1COc2ccccc2O1)N1CCN(S(=O)(=O)c2cc(F)ccc2F)CC1 (stereo not drawn)	0.2	-2.5	1.4	1.6	-15.9
COc1ccc(OC)c(CNC(=O)C2CCCN(c3ncnc4c3nc3n4CCCCC3)C2)c1 (stereo not drawn)	-0.7	-11.0	1.4	-1.3	-33.1*
CCN1C(=O)c2ccccc2S(=O)c2ccc(C(=O)N3CCN(c4ccccc4OC)CC3)cc21 (stereo not drawn)	-0.5	0.7	0.0	-4.4	-4.9
Cc1ccc(NC(=O)CCN2C(=O)c3ccccc3Sc3ncccc32)c(Cl)c1	-0.1	8.4	14.3	-6.0	-8.3
CC(C)C(=O)Nc1ccc(-c2csc(-c3ccccc3)n2)cc1	0.1	7.2	1.0	-3.0	-38.0*
COc1ccc(NC(=O)CC2SC(=Nc3ccccc3)NC2=O)cc1 (stereo not drawn)	0.2	1.3	0.9	-2.1	4.6
CCOC(=O)c1cc(-c2ccccc2)n(CCCC(=O)Nc2cccc(Cl)c2C)c1C	1.0	0.9	2.8	-9.1	-67.6*
Cc1ccc(C)c(NC(=O)Cn2c(=O)n(Cc3ccco3)c(=O)c3ccc(C(=O)NC4CCCC4)cc32)c1	1.0	4.0	1.4	7.3	0.3
Cc1ccc(C(=O)N2CCC(N3CCC(C(=O)N4CCOCC4)CC3)CC2)cc1C	0.6	-1.2	0.2	-0.8	4.4
Cc1ccc(-n2ncc3c(N4CCCCC4)ncnc32)cc1Cl	-0.3	-3.2	-3.0	1.4	-3.7
Cc1cc(C)c2c(CC(=O)Nc3c(C(=O)c4ccc(F)cc4)oc4ccccc34)coc2c1	0.7	29.6	3.7	1.9	-2.2
COc1cccc(C(=O)/C=C/Nc2ccc(S(=O)(=O)Nc3ccc(C(C)=O)cc3)cc2)c1	0.4	1.6	3.4	-6.4	-34.4*
Cc1ccc(-n2nc3c(=S)[nH]nc(C)c3c2C)cc1	1.0	2.0	2.4	0.9	-1.5
Cn1nnnc1Sc1ncnc2scc(I)c12	1.2	-0.5	0.6	8.7	-23.0
CCN(CC)S(=O)(=O)c1cccc(NC(=O)COC(=O)/C=C/c2cccs2)c1	0.4	-2.4	19.4	-4.7	-30.7*
Cc1ccccc1-c1nn2c(=O)cc(CN3CCN(C(=O)/C=C/c4ccccc4)CC3)nc2s1	-1.0	-0.9	-0.5	-6.0	-31.6*
CN1CCN(Cc2c(O)ccc3cc(-c4ccccn4)c(=O)oc23)CC1	1.1	-1.0	43.8*	3.0	-31.5*
Cc1cccc(N(C(=O)c2csnn2)C(C(=O)NC2CCCCC2)c2ccccn2)c1C (stereo not drawn)	-0.8	38.1*	2.4	-3.0	-22.6
Cc1ccc(C(=O)O)cc1NCc1ccncc1	0.6	30.3*	-0.4	0.0	1.1
SMILES	TRHR ag	TRHR enhancer	D1 ag	D1 potentiator	D1 antag
CCN(Cc1ccccc1)C(=O)c1ccc(C(=O)N(CC)Cc2ccccc2)cc1	-0.3	-5.5	3.6	0.8	-62.0*
CCNC(=S)Nc1ccc(Cl)c([N+](=O)[O-])c1	1.4	1.4	20.0	-6.8	-39.4*
COc1ccc(CC(=O)NNC(=O)CCc2ccccc2)cc1OC	0.5	17.0	4.4	-4.5	-33.6*
O=S(=O)(c1ccc(NC(=S)NCCc2ccccc2)cc1)N1CCOCC1	1.2	-1.4	14.6	-2.5	-3.0
Cc1cc(/C=N/NC(N)=S)c(O)c(/C=N/NC(N)=S)c1	147.6*	9.9	277.5*	2.0	1.1
OC1CCC(NC(=S)Nc2ccc(SC(F)F)cc2)CC1 (stereo not drawn)	-0.1	-3.0	4.0	-2.5	-8.8
COc1ccc(NS(=O)(=O)c2ccc3c(c2)NC(=O)CCS3)cc1Cl	-0.2	3.3	4.7	3.5	-38.7*
Cn1nc(C(F)(F)F)c(-c2cccc(C(F)(F)F)c2)c1NC(=O)c1ccco1	0.3	-9.5	0.7	-5.9	-19.1
Cc1cc(C(=O)NCc2ccccc2C)c2c(C)nn(-c3cccc(F)c3)c2n1	-0.1	10.7	4.3	-7.0	-46.1*
O=C(NC1=NCCS1)c1cc(Cl)ccc1Cl	0.2	38.9*	5.1	-2.8	4.5
CCC(=O)Nc1ccccc1-c1nc2ccccc2n(C(CC)C(=O)Nc2cccc(C(C)=O)c2)c1=O (stereo not drawn)	-0.9	10.2	4.2	-3.5	-3.0
CCc1ccc(OCC(=O)NNC(=O)CNC(=O)c2ccc(Br)o2)cc1	0.1	0.0	2.0	-1.9	-2.0
CC(C)(c1ccccc1)c1ccc(OCC(O)CN2CCCC2)cc1 (stereo not drawn)	3.2	2.3	25.2	-6.8	-24.4
O=C1CC(SC2=NCCS2)C(=O)N1c1ccc(Br)cc1 (stereo not drawn)	0.0	3.9	43.7*	-5.9	-26.4
CCCCCCc1cc2cc(/C(N)=N/NC(=O)c3ccncc3)c(=O)oc2cc1O	122.1*	27.8	113.9*	-1.4	nt
CC(=O)c1ccc(NC(=O)C2(c3ccccc3)CC2(Cl)Cl)cc1 (stereo not drawn)	5.6	1.9	37.6*	0.5	4.7
COc1ccc(CNC(=O)Cn2ccc3cc(S(=O)(=O)N4CCCCCC4)ccc32)c(OC)c1	-1.1	-2.1	-1.6	-0.9	1.0
CC1CCc2nn(CC(=O)Nc3cccc(C(F)(F)F)c3)c(=O)cc2C1 (stereo not drawn)	-0.1	0.7	-0.4	-5.5	23.7
CN1CCN(NC(=S)Nc2ccc(Oc3ccccc3)cc2)CC1	0.5	-5.5	36.4*	-3.0	-11.4
O=C(CC1SC(N2CCCCC2)=NC1=O)Nc1cccc(C(=O)NCc2ccc(F)cc2)c1 (stereo not drawn)	0.1	-3.0	5.1	1.9	-2.5
CSc1ccc(/C=C/C(=O)c2ccc(NC(C)=O)cc2)cc1	0.9	6.3	6.5	-3.6	-5.8
